Results from PubChem BioAssay.
Values joined by “and” are separate entries in the source; they are usually repeats but may differ in a detail not shown here. Equal entries are not always repeated. Active and inactive are the calls of the source. Unless noted, the rule behind the calls is not given here.

What was measured:
[1] = system: Wnt5a (protein binding on small-molecule microarray); experiment: Wnt5a binders on small-molecule microarray, primary screen, biophysical, 635/667 nm fluorescence (AID 1142); details: 635 nm fluorescence, higher = more signal;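 note: fluorescence read at 667 nm with signal to noise per printed feature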
[2] = cell viability in Huh7 cells, primary screen, cytotoxicity control for HCV replication inhibitor project, CellTiter-Glo luminescence, basal, 48 h (AID 1143); details: Huh7 HCV replicon, higher = more signal, called active from +8 up or from −8 down;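 note: Huh7 hepatoma cells carrying a hepatitis C replication reporter with no stimulus; test concentration not given here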
[3] = P. aeruginosa biofilm formation inhibitors, primary screen, PAO1 strain, BacTiter-Glo luminescence, LB-PBS (AID 1144); details: 12 h, higher = more signal
[4] = CREB reporter modulators without forskolin, primary screen, cell-based, PC12, CRE-LacZ reporter, unstimulated (AID 1145); details: no forskolin, luminescence, 4.5 h, higher = more signal, called active from +8 up or from −8 down
[5] = CREB reporter modulators under forskolin, primary screen, cell-based, PC12, CRE-LacZ reporter, forskolin-stimulated (AID 1146); details: luminescence, 4.5 h, higher = more signal, called active from +8 up or from −8 down;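 note: PC12 cells with 6xCRE LacZ reporter stimulated by forskolin 10 µM; beta-galactosidase reporter signal reflecting CREB driven transcription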
[6] = target: Streptavidin (Streptomyces avidinii) (UniProt P22629); experiment: streptavidin binders on small-molecule microarray, primary screen, artefact control for SMM compound annotation, biophysical, 635/667 nm fluorescence (AID 1147); details: streptavidin binding, higher = more signal;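 note: signal reflects streptavidin binding to arrayed compounds as a control protein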
Streptavidin (Streptomyces avidinii), sequence (P22629 whole entry, looked up): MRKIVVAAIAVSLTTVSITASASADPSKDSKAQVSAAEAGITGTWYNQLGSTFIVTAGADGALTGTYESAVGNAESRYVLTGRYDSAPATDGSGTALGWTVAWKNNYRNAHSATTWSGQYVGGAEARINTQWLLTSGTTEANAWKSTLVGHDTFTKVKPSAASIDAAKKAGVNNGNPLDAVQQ

[7] = small-molecule binders of probe aInhba, primary screen, biochemical, small-molecule microarray, 635/667 nm fluorescence (AID 1148); details: higher = more signal;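 note: score merges 667nm spot fluorescence with signal-to-noise for antibody binding to printed compounds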
Torsin-1A (Homo sapiens) [8] = target: Torsin-1A (Homo sapiens) (UniProt O14656); experiment: torsin A binders from cell lysate, primary screen, small-molecule microarray, wild-type, 635/667 nm (AID 1149); details: COS7 hTOR1A-WT lysate, 635 nm fluorescence, higher = more signal
Torsin-1A (Homo sapiens), sequence (O14656 whole entry, looked up): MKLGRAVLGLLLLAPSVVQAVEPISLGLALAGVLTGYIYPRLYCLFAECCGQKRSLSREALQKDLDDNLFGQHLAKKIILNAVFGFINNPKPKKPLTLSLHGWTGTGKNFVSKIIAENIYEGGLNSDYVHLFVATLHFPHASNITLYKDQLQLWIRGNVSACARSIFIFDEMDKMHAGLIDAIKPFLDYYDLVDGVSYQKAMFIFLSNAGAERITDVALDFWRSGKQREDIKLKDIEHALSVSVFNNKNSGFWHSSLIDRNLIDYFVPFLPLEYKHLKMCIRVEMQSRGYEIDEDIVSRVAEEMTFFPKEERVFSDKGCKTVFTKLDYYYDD

Torsin-1A (Homo sapiens) [9] = target: Torsin-1A (Homo sapiens) (UniProt O14656); experiment: small-molecule binders of mutant TOR1A in lysate, primary screen, cell lysate, small-molecule microarray, COS7 lysate, 635/667 nm fluorescence (AID 1150); details: COS7 hTOR1A mutant lysate, 635 nm fluorescence, higher = more signal;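 note: score pools 667 nm emission and signal to noise measuring lysate protein binding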
[10] = system: Sonic hedgehog protein (Shh); experiment: small-molecule binders of Shh protein, primary screen, biochemical, small-molecule microarray, 635/667 nm fluorescence (AID 1151); details: small-molecule microarray binding, 635 nm fluorescence; higher = more signal;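 note: Shh protein binding to compounds spotted on small-molecule microarray slides; score combines spot fluorescence intensity with signal-to-noise across triplicate slides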
[11] = E. coli DRC41 culture turbidity changes, primary screen, E. coli filamentation inducer project, strain DRC41, OD650, 48 h (AID 1152);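 note: E. coli MC1000 strain DRC41 lacking acrAB efflux pump and sulA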; details: E. coli DRC41 (acrAB sulA), higher = more signal, called active from +8 up or from −8 down
[12] = small-molecule binders of probe aLefty1, primary screen, biochemical, small-molecule microarray, 635/667 nm fluorescence (AID 1153); details: higher = more signal;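 note: score merges spot fluorescence with signal-to-noise ratio from the scanned slide images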
[13] = PSAC antagonists in infected red cells, primary screen, cell-based, P. falciparum Indochina, OD700, 1 h (AID 1154); details: P. falciparum Indochina infected RBC osmotic lysis, higher = more signal, called active from +8 up or from −8 down
[14] = PSAC antagonists in infected red cells, primary screen, cell-based, P. falciparum Indochina, OD700, 2 h (AID 1155);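 note: lysis reports solute entry through the parasite surface anion channel PSAC; channel blockers reduce lysis of infected cells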; details: P. falciparum Indochina infected erythrocytes, osmotic lysis OD700; higher = more signal, called active from +8 up or from −8 down
[15] = osmotic lysis modulators in infected erythrocytes, primary screen, PSAC antagonist project, cell-based, P. falciparum Indochina, OD700, 3 h (AID 1156); details: higher = more signal, called active from +8 up or from −8 down
[16] = PSAC antagonists in infected red cells, primary screen, cell-based, P. falciparum Indochina, OD700, 18 h (AID 1157); details: P. falciparum Indochina infected erythrocytes, osmotic lysis OD700, 18 h; higher = more signal, called active from +8 up or from −8 down
[17] = modulators of S6 phosphorylation in cells, primary screen, cell-based, A549, cytoblot, luminescence, serum-stimulated (AID 1158); details: A549 phospho-S6 cytoblot, 5 h, higher = more signal;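 note: serum-stimulated A549 lung adenocarcinoma cells; signal is phosphorylated S6 detected by cytoblot immunostaining with HRP secondary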
[18] = target: NADPH oxidase 2 (Homo sapiens) (UniProt P04839); experiment: NOX2-dependent H2O2 signal modulators, primary screen, NOX inhibitor project, cell-based, HEK293-NOX2, PMA-stimulated, Amplex Red fluorescence (AID 1159); details: 45 min, higher = more signal, called active from +8 up or from −8 down; note: test concentration not given here
NADPH oxidase 2 (Homo sapiens), sequence (P04839 whole entry, looked up): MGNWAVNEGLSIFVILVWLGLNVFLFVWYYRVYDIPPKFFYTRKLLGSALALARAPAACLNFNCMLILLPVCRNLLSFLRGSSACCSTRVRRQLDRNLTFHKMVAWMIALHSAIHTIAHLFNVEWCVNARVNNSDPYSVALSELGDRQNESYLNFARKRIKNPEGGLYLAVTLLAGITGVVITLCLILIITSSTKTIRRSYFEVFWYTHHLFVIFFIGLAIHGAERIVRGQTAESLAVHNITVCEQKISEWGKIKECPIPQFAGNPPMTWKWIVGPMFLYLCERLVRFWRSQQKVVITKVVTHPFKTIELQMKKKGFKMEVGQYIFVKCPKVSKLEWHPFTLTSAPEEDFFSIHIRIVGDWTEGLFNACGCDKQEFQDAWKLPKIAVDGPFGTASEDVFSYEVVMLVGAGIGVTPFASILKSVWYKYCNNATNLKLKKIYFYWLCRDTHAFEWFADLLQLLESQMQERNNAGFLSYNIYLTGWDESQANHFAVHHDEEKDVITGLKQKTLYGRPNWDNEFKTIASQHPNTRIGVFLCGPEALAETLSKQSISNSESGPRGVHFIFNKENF

[19] = target: NADPH oxidase 4 (Homo sapiens) (UniProt Q9NPH5); experiment: NOX4-dependent H2O2 signal modulators, primary screen, NOX inhibitor project, cell-based, HEK293-NOX4, tetracycline-induced, Amplex Red fluorescence (AID 1160); details: 45 min, higher = more signal, called active from +8 up or from −8 down
NADPH oxidase 4 (Homo sapiens), sequence (Q9NPH5 whole entry, looked up): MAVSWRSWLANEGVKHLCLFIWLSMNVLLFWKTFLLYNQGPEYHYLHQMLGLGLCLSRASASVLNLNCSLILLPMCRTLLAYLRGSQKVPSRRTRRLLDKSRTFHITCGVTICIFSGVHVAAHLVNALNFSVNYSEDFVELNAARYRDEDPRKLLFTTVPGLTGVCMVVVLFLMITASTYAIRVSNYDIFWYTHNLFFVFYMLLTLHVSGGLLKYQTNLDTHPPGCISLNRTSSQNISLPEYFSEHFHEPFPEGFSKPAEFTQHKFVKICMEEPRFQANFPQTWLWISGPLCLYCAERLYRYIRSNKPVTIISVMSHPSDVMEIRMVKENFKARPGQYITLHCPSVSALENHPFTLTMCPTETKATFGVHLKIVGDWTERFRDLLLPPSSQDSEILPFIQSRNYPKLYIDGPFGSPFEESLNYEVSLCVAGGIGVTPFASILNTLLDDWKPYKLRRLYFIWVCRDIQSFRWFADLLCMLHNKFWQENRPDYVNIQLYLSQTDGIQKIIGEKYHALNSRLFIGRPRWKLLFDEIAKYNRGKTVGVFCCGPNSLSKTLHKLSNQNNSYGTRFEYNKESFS

[20] = target: NADPH oxidase 5 (Homo sapiens) (UniProt Q96PH1); experiment: NOX5-dependent H2O2 signal modulators, primary screen, NOX inhibitor project, cell-based, HEK293-NOX5, Amplex Red fluorescence (AID 1161); details: HEK293-NOX5, ionomycin, 45 min, higher = more signal
NADPH oxidase 5 (Homo sapiens), sequence (Q96PH1 whole entry, looked up): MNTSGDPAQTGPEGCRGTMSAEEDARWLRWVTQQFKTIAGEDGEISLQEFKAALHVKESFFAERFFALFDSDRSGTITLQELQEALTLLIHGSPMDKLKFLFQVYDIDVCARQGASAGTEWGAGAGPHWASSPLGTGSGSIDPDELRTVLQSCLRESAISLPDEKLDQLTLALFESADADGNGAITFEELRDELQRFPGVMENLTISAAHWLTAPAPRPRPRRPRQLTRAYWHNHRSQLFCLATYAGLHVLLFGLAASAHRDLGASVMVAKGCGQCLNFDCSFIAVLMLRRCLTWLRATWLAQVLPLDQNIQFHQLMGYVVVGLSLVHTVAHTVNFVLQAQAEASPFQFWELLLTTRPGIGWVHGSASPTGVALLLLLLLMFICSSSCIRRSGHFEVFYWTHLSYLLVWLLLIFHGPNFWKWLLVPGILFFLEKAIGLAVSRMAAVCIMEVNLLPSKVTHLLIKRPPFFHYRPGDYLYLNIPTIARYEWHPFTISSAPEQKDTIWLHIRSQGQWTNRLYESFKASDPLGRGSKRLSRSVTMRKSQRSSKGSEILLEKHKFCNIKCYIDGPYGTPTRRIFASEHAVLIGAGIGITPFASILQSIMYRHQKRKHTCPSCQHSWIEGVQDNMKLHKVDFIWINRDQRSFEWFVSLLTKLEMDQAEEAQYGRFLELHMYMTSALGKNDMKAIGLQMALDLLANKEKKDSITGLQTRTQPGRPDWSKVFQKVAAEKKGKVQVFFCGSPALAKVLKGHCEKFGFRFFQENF

| SMILES | composite z-score [1] | z-score [2] | z-score [3] | z-score [4] | z-score [5] | composite z-score [6] | composite z-score [7] | composite z-score (Torsin-1A (Homo sapiens) [8]) | composite z-score (Torsin-1A (Homo sapiens) [9]) | composite z-score [10] | z-score [11] | composite z-score [12] | z-score [13] | z-score [14] | z-score [15] | z-score [16] | z-score [17] | z-score [18] | z-score [19] | z-score [20] |
| --- | --- | --- | --- | --- | --- | --- | --- | --- | --- | --- | --- | --- | --- | --- | --- | --- | --- | --- | --- | --- |
| CO[C@@H]1COC(=O)CC=C[C@H](C)COC(=O)[C@H](C)NC(=O)CC=C[C@H]1C | 0.144 | 0.178 (inactive) | 0.213 (inactive) | 1.24 (inactive) | -0.218 (inactive) | 0.477 | -0.208 | 0.919 | 1.16 | 1.19 | -0.762 (inactive) | -0.344 | -0.0875 (inactive) | 0.193 (inactive) | 0.599 (inactive) | -0.138 (inactive) | -0.677 | 2.01 (inactive) | 0.486 (inactive) | -0.47 |
| Cc1ccc(S(=O)(=O)OC[C@@H]2CN3[C@@H](CC[C@@H](C)[C@@H]3c3ccc(Br)cc3)C(=O)O2)cc1 | 0.225 and 0.0286 | 0.0308 (inactive) and -0.565 (inactive) | 0.152 (inactive) and -0.0678 (inactive) | 0.471 (inactive) and 1.22 (inactive) | 0.599 (inactive) and -0.853 (inactive) | 0.197 and 0.0059 | -0.0736 and 0.0173 | 0.478 and 0.543 | 0.244 and 0.594 | 0.566 and 0.616 | 0.0029 (inactive) and -0.348 (inactive) | -0.134 and -0.144 | 2.52 (inactive) and 4.44 (inactive) | 0.0068 (inactive) and 1.78 (inactive) | -0.414 (inactive) and 0.812 (inactive) | -0.0954 (inactive) and 0.932 (inactive) | -0.834 and 0.119 | 1.24 (inactive) and 0.787 (inactive) | 0.37 (inactive) and -0.0143 (inactive) | 0.0798 and 0.702 |
| C=CCN(CCCCC)C(=O)C1N(c2ccc(CCO)cc2)C(=O)C2C(C(=O)O)C3C=CC21O3 (stereo not given) | -0.479 and -0.327 | -0.641 (inactive) and -0.552 (inactive) | 0.839 (inactive) and 0.128 (inactive) | -0.48 (inactive) and -0.619 (inactive) | 0.589 (inactive) and -0.601 (inactive) | -1.64 and -1.36 | -0.206 and 0.789 | -1.94 and -0.448 | 0.101 and -1.53 | -0.568 and 2.02 | -0.202 (inactive) and 0.216 (inactive) | -0.0099 and 0.0736 | 1.47 (inactive) and 1.68 (inactive) | 0.351 (inactive) and 0.438 (inactive) | -0.148 (inactive) and -0.54 (inactive) | 0.0385 (inactive) and 0.356 (inactive) | 1.15 and 0.435 | 1.21 (inactive) and 0.745 (inactive) | 0.564 (inactive) and 0.124 (inactive) | 0.698 and 0.836 |
| CC(CO)N1C(=O)[C@@H]2C3C(=O)OCCC=C[C@H]3OC23C=CCN(C(C)(C)C)C(=O)[C@@H]13 (stereo not given in full) | -0.221 and 0.386 | 1.18 (inactive) and -0.0534 (inactive) | 1.02 (inactive) and 1.16 (inactive) | -0.0859 (inactive) and -0.903 (inactive) | -0.596 (inactive) and 0.158 (inactive) | -1.5 and -0.476 | -0.206 and 0.188 | -0.0147 and 0.756 | -0.0948 and 0.346 | 0.0735 and 0.915 | -0.745 (inactive) and -0.506 (inactive) | -0.224 and 0.227 | 0.901 (inactive) and 1.86 (inactive) | -0.27 (inactive) and 0.449 (inactive) | 1.02 (inactive) and 0.409 (inactive) | 0.406 (inactive) and 0.112 (inactive) | 1.11 and -0.113 | 0.793 (inactive) and 1.49 (inactive) | 0.0644 (inactive) and 0.425 (inactive) | 1.96 and 2.84 |
| O=C1[C@H]2[C@H]3[C@H](O)[C@H](O)CC(=NOCc4ccccc4)[C@H]3CC[C@H]2C(=O)N1Cc1ccccc1 | 0.0003 | -5.42 (inactive) | -0.788 (inactive) | 0.796 (inactive) | 0.888 (inactive) | 0.725 | -0.257 | 0.119 | 0.358 | 0.659 | -0.925 (inactive) | 0.0037 | 5.58 (inactive) | 0.42 (inactive) | 0.224 (inactive) | -0.456 (inactive) | 0.741 | -1.14 (inactive) | -2.92 (inactive) | -2.42 |
| C[N+](C)(C)CCCCCCNC(=O)[C@@H]1C[C@@H]2C(=O)N[C@@H](CCCC[N+](C)(C)C)C(=O)N2[C@@H]1c1ccc(O)cc1 | 0.107 and -0.0086 | 0.0047 (inactive) and 0.0071 (inactive) | -0.424 (inactive) and -0.439 (inactive) | -0.532 (inactive) and -1.08 (inactive) | -1.2 (inactive) and 0.128 (inactive) | -0.392 and -0.129 | -0.128 and -0.0375 | 0.854 and -0.609 | 0.0983 and -0.498 | 1.61 and 2.12 | 0.877 (inactive) and 0.123 (inactive) | -0.0011 and -0.149 | 0.973 (inactive) and 1.9 (inactive) | 0.106 (inactive) and 0.554 (inactive) | -0.0454 (inactive) and 0.0605 (inactive) | -0.115 (inactive) and 0.375 (inactive) | -0.336 and -0.254 | -0.441 (inactive) and -0.988 (inactive) | 0.105 (inactive) and -0.431 (inactive) | 0.58 and -0.839 |
